Assay results from article PMC11024108.

Target: T1, Monocarboxylate transporter 1 (UniProt P53985)
T1 sequence: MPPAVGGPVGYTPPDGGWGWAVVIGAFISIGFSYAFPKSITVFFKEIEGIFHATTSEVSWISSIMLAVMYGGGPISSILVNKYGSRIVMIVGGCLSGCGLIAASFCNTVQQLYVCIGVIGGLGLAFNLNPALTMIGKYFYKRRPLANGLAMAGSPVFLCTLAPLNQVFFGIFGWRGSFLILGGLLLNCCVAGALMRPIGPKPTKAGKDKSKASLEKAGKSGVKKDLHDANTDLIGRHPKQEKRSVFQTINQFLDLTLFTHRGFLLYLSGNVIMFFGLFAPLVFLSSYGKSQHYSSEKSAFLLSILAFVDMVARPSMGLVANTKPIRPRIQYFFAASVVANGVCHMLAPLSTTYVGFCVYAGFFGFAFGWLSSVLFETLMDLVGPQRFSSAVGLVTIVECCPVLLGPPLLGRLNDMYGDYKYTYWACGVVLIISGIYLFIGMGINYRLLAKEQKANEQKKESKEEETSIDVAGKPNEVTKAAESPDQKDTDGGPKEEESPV
Test: cross-link between two proteins; cross-linking mass spectrometry

## Sodium/potassium-transporting ATPase subunit alpha-1, P05023
  listed as a hit: yes
